Source: PubChem
Lmaj promast – reduces viability of Leishmania major promastigotes. resazurin fluorescence viability. inhibition, % at 10 µM. 200,000 tested, 9% active; in the data active means inhibition above about 50%;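 further: promastigotes grown with compound for 44 hours at 28 °C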
ROMK primary – modulates human ROMK potassium channel activity; AID 1918; P48048; Tet-inducible ROMK, thallium flux fluorescence; actives lie on both sides; 130,000 tested, 2% active; B-score at 10 µM;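 active means signal ratio slope over the read window, or its plate-corrected B-score, at least 3 SD from the plate mean, either direction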;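 further: B-score of the F/F0 ratio slope over 7 to 12 s after thallium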
Target sequence (P48048 whole entry, looked up): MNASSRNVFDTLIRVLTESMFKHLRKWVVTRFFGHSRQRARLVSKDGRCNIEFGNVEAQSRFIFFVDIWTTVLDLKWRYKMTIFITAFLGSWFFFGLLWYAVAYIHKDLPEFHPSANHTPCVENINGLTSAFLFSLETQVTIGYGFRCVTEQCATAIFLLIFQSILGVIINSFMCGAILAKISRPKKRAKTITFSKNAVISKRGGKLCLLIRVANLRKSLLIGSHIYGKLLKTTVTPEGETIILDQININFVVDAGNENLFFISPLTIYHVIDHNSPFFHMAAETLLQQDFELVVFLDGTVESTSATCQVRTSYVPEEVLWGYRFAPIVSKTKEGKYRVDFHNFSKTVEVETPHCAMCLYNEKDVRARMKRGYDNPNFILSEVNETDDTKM
Insulin prom inh – TRM-6 insulin promoter activity inhibition; AID 1273; TRM-6 cells (human fetal islet line), insulin promoter-eGFP reporter, imaging; reporter expression induced with tamoxifen; inhibition, % at 2 µM; 130,000 tested, 0.9% active;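 active means inhibition above the mean plus 3 SD, with well images judged a real hit on visual review, cut at about 60% in these data, passing the limit was not always enough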
Insulin prom up – MIN6 insulin promoter up-regulation. MIN6 insulin promoter-GFP reporter, high-content imaging; active compounds read high. z-score at 5 µM. 190,000 tested, 0.3% active. AID 1625;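 active means z-score above 3 at 5 µM with at least 500 cells counted in the well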
Cl transport mod – modulators of human KCC2 chloride dependent transport | KCC2 cells, thallium flux FluoZin-2 fluorescence | B-score of Tl+ flux slope (higher = more flux/activation; lower = inhibition) at 10 µM | 190,000 tested, 2.2% active;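 active means thallium flux slope and its plate-corrected score both differing from the plate sample mean at a set confidence after two filtering rounds, in either direction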;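 further: slope of fluorescence scaled to starting intensity during 10 to 20 s after thallium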
WT yeast gro inh – growth inhibition of WT yeast, mitochondrial fusion screen. mitochondrial fusion phenotypic screen, WT strain. AID 1362. inhibition, % at 10 µM. 190,000 tested, 2.1% active; in the data active means inhibition above about 58%; tested in S. cerevisiae
An asterisk follows results filed as active; u = inconclusive; x = not tested or not shown. In the library only some 12% were active in any assay of this set; here they are far more common.

SMILES	Lmaj promast	ROMK primary	Insulin prom inh	Insulin prom up	Cl transport mod	WT yeast gro inh
CCc1cccc2c(C(=O)CCl)c[nH]c12	57.6*	x	x	-0.13	-0.0936	-18.3
c1ccc(CN2CCOCCOCCOCC2)cc1	x	0.612	x	-1.49	1.47	x
CN(C)c1ccc(C(=S)N2CCCCCC2)cc1	75.9*	-0.0695	48.3	-2.28	x	21.0
N/C(=N\c1nc(C(F)(F)F)cc(=O)[nH]1)Nc1ccc(Cl)cc1	-1.9	x	x	-0.46	0.417	-11.3
Cc1cc(C(=O)COC(=O)C2=NNC(=O)CC2)c(C)n1-c1ccccc1	-3.2	x	38.5	0.3	x	-3.2
COc1ccccc1OCCNc1cc(N2CCCCC2)ccc1[N+](=O)[O-]	6.8	0.0365	3.7	-0.41	-0.0297	11.4
CC1CC(CC(=O)NC(=S)Nc2ccccc2Cl)C(=O)O1 (stereo not drawn)	-11.1	-0.329	25.7	-2.25	-0.0791	14.2
O=C(NNc1ccc(Cl)cc1)c1c(F)cccc1Cl	x	x	x	-0.56	0.437	x
CCOC(=O)c1cc(C#N)c(=S)[nH]c1C	-1.9	0.754	x	0.5	3.12	19.9
CCOC(=O)c1[nH]c(C)c(C(=O)N2CCN(c3ccc(F)cc3)CC2)c1C	4.9	-0.502	66.7	0.03	-1.98	12.3
Cc1cccc(/C=c2\s/c(=C\C(=O)C(C)(C)C)[nH]c2=O)c1	20.1	x	-10.5	-0.55	12*	55.4
O=C(CCSc1nc(-c2ccco2)cc(C(F)(F)F)n1)N1CCCc2ccccc21	76.3*	-0.922	x	0.74	-0.0838	14.0
Cc1cc(C)c(S(=O)(=O)O)c(C)n1	-3.8	0.671	x	1.26	x	16.4
CCOc1ccccc1N1CCN(C(=O)c2c(-c3ccccc3Cl)noc2C)CC1	71.5*	x	-14.3	0.38	0.216	-31.1
O=C(NCC1CCCO1)C1CCC(=O)N1Cc1ccccc1Cl (stereo not drawn)	-1.3	x	x	1.09	-1.05	91.3*
CC(=O)c1ccc(NC(=O)C(Cc2ccccc2)NC(=O)c2ccco2)cc1 (stereo not drawn)	8.8	x	0.0	-0.24	-0.139	11.8
Cn1c(=O)n(C)c2cc(NC(=O)CSc3nnc(-c4ccccc4O)n3-c3ccccc3)ccc21	60.2*	1.07	-25.8	x	-2.25	-2.3
CCCC(=O)NC(=S)Nc1ccc(C(C)=O)cc1	-6.7	0.265	25.0	-0.09	-0.0439	3.1
O=C(c1ccccc1)N1CCN(CC2CC=CCC2)CC1 (stereo not drawn)	70.2*	x	13.5	0.13	0.71	-10.3
CC/C(C)=N/Oc1nc(C)cc(C)n1	x	x	x	0.62	0.797	x
O=C(CSc1ccc(-c2ccccc2)nn1)N1CCCCC1	3.8	2.12	38.5	x	-0.321	12.8
O=C(c1ccco1)N1CCN(C(c2ccc(Cl)cc2)c2nnnn2Cc2ccccc2)CC1 (stereo not drawn)	84.9*	x	-6.7	x	-0.591	10.0
CN1C2C=C3C(C#N)=C(N)C(C#N)(C#N)C(c4ccc(Br)cc4)C3C1CC2 (stereo not drawn)	97.8*	x	-281.2	x	0.716	-17.7
Cc1cccc(NC(=S)N(Cc2ccco2)C(C)c2cccs2)c1 (stereo not drawn)	21.7	-0.392	-38.9	0.23	0.474	72.1*
Cc1cc(S(=O)(=O)NCCCN2CCOCC2)ccc1F	90.8*	-0.113	35.7	x	x	0.0
SMILES	Lmaj promast	ROMK primary	Insulin prom inh	Insulin prom up	Cl transport mod	WT yeast gro inh
O=C(Nc1nnc(C2CC2)s1)c1cc(S(=O)(=O)N2CCN(c3ccccc3)CC2)ccc1Cl	-10.6	x	19.4	-0.93	-1.13	-21.3
O=C1c2ccccc2C(=O)c2c1ccc1c(=O)n(-c3ccccc3)[nH]c21	26.6	0	16.7	-0.33	0.477	25.3
OCCN=C1CCCc2c1[nH]c1ccc(Br)cc21	-5.4	x	20.0	-0.05	x	5.1
C/C(CCC1CC(C)OC1=O)=N/Nc1nc(-c2ccccc2)cs1 (stereo not drawn)	76.2*	-0.672	x	x	-1.88	28.1
O=C(C1CCN(CCCc2ccccc2)CC1)N1CCCCC1	-6.0	0.797	x	1.43	-4.48	12.8
CN1C=C/C(=C\c2cc[n+](C)c3ccccc23)c2ccccc21	100.6*	-0.34	-175.0	x	0.734	69.1*
O=C(N/N=C/c1c(Cl)cccc1Cl)C(=O)NC1CC1	-7.5	0.358	x	0.42	0.616	-4.8
COc1ccc(Cl)cc1N(CC(=O)Nc1ccccc1C(=O)NCc1ccco1)S(C)(=O)=O	82.7*	x	-156.2	1.18	-0.748	-17.5
NC(CSCc1cccc(Br)c1)C(=O)O (stereo not drawn)	1.9	0.000404	26.7	-0.48	x	-5.4
Cc1cc(C(=O)N/N=C/C=C/c2cccc([N+](=O)[O-])c2)n[nH]1	56.9*	0.911	x	-0.72	-0.478	-9.3
Cc1ccc(-n2c(SCC(N)=O)nnc2-c2cnccn2)cc1	x	x	x	-0.12	-0.402	x
O=C(COC(=O)CCSc1ccc(Cl)cc1)NCc1ccccc1Cl	-4.1	0.554	66.7*	-0.23	0.581	20.1
CCCCNC(=O)COC(=O)CCC(=O)c1cccs1	-7.9	x	x	0.04	0.0276	-13.0
O=C(CN1CCCCCC1)N/N=C/c1ccc(Cl)c(Cl)c1	87.9*	-0.424	33.3	1.56	-0.725	11.6
CN1CCN(c2nc(NCCOC34CC5CC(CC(C5)C3)C4)nc(OCC(F)(F)F)n2)CC1	41.8	x	x	-0.44	0.105	83.5*
COc1nc(Cl)cn(-c2ccc(C)cc2)c1=O	-3.7	x	-13.3	0.12	0.45	3.8
Cc1c(C(=O)NCc2cccnc2)sc2nc(-c3ccc(F)cc3)cn12	96.3*	x	x	-0.19	-1.19	1.1
CCC(C)NC(=O)CSc1c2c(nc3ccccc13)CCCC2 (stereo not drawn)	25.2	x	x	-0.48	-0.901	19.6
CC(=O)c1sc(C(C)(C)C)cc1NC(=O)CCC(=O)O	x	-0.0445	x	-0.5	-1.41	x
Cc1ccc(NC(=O)c2ccc(Nc3c([N+](=O)[O-])cc([N+](=O)[O-])cc3[N+](=O)[O-])cc2)cc1	100.4*	x	-6.9	u	0.355	59.8*
COc1cccc(-c2nc(-c3ccccn3)no2)c1OC	-0.3	0.341	-33.3	0.31	0.34	6.4
NS(=O)(=O)c1cccc(NC(=O)COc2ccc([N+](=O)[O-])cc2)c1	4.1	-0.131	x	1.19	0.0136	2.9
CN(CC(=O)Nc1ccc([N+](=O)[O-])cc1Br)Cc1c(F)cccc1Cl	x	x	x	-0.07	-0.932	x
Oc1c(/C=C/C=C/C=Nc2ccccc2)sc(=S)n1Cc1ccccc1	x	x	x	3.27*	-1.41	x
Cc1ccc(C)c(CN2CCCN(C(=O)Cn3ncc4c3-c3ccccc3OC4)C2)c1	22.2	x	x	0.2	0.371	30.4
COc1ccc(/C=N/NC(=O)c2ccccc2F)cc1CN1CCN(c2ccc(F)cc2)CC1	67.4*	-0.629	10.3	-0.28	-0.025	8.3
